# From ChEMBL document CHEMBL3988442, “University of Dundee, Small-Polar-MMV Screening Library” (2021)
# Among all 69,000 compounds or so, about 1,000 (1.4%) showed an effect of 50% or more. The sample as a whole holds a higher share of strong results than the screen did.
# Test system: Leishmania donovani
# Assay: Leishmania intramacrophage assay
# Assay type: functional, organism-based
# Parameters: scale not given: in the data most compounds retested in dose-response had high values
compound,measurement,setting,value
O=C(O)C(F)(F)F.O=C(c1cscn1)N1CCCC2(CCN2Cc2cccc(F)c2)C1 (stereo not drawn),Percent Effect,"30.3 µM, […]",40.36%
COc1ccc(CN2CC[C@H](O)[C@@H]2Cc2cnn(C)c2)cc1.O=C(O)C(F)(F)F,Percent Effect,"30.3 µM, […]",36.9%
CCOC1(C)C(=O)c2ccccc2N1Nc1ccccc1C(=O)CC (stereo not drawn),Percent Effect,"30.3 µM, […]",19.56%
COc1ccccc1NCC(=O)NCc1scnc1C,Percent Effect,"30.3 µM, […]",29.29%
CCc1ncnc2c1CCN(CC(=O)N(C)C)CC2.O=C(O)C(F)(F)F,Percent Effect,"30.3 µM, […]",4.143%
COc1cccc(Nc2nc(-c3ccncc3)nc3c2CNCC3)c1.Cl,Percent Effect,"30.3 µM, […]",63.42%
CCOCC1CN(C(=O)Cc2cccs2)Cc2ccnn2C1 (stereo not drawn),Percent Effect,"30.3 µM, […]",34.28%
CCCc1cc(NCCCC2CCOC2)n2nccc2n1 (stereo not drawn),Percent Effect,"30.3 µM, […]",32.07%
Cc1ncc(CN(C)C2CCCN(CCc3ccccc3)C2)n1C (stereo not drawn),Percent Effect,"30.3 µM, […]",22.06%
Cl.c1ccc(CCNc2cccc(C3CCCNC3)n2)cc1 (stereo not drawn),Percent Effect,"30.3 µM, […]",71.14%
CCNC(=O)[C@@H]1C[C@H](N)CN1Cc1ccc(Sc2ccc(C)cc2)o1,Percent Effect,"30.3 µM, […]",-2.33%
O=c1[nH]ncc(NCCOc2ccc3c(c2)OCO3)c1Cl,Percent Effect,"30.3 µM, […]",33.23%
CN(C)c1cc(CNC(=O)c2ccc(F)cc2F)ccn1,Percent Effect,"30 µM, 30.03 µM",42.64%
CCc1nc(CN(C)CC(=O)NC(C)C)cs1,Percent Effect,"30.3 µM, […]",35.21%
CCCc1cc(C(=O)NC(C)c2ccccc2)n(C)n1 (stereo not drawn),Percent Effect,"30.3 µM, […]",52.97%
CCCc1cc(C(=O)N[C@H](C)[C@@H](O)c2ccc(O)cc2)n(C)n1,Percent Effect,"30.3 µM, […]",13.63%
CCCc1cc(C(=O)N[C@@H](CO)[C@@H](O)c2ccccc2)n(C)n1,Percent Effect,"30.3 µM, […]",0.7938%
CN(Cc1ccco1)C(=O)NCc1ccnc(SC(C)(C)C)c1,Percent Effect,"30.3 µM, […]",10.46%
CCn1cc(CNCc2ccc(C(=O)OC)cc2)c(C)n1,Percent Effect,"30.3 µM, […]",-10.67%
CN(C)CC1(O)CCCN(C(=O)Cc2ccc(Cl)c(Cl)c2)C1 (stereo not drawn),Percent Effect,"30.3 µM, […]",-2.799%
Cc1nc(CN2CCc3nc(NC(C)C)nc(C)c3C2)cs1,Percent Effect,"30.3 µM, […]",4.033%
Cc1nc(CN2CCc3nc(N4CCCC4)nc(NC(C)C)c3C2)cs1,Percent Effect,"30.3 µM, […]",51.28%
CC(C)Nc1nc(N2CCCC2)nc2c1CN(c1ncc(F)cn1)CC2,Percent Effect,"30.3 µM, […]",60.7%
CCC(C)N1CCc2nc(N3CCCC3)nc(NC(C)C)c2C1 (stereo not drawn),Percent Effect,"30.3 µM, […]",35.6%
CC(C)Nc1nc(N2CCCC2)nc2c1CN(C)CC2,Percent Effect,"30.3 µM, […]",20.69%
CC(C)Nc1nc(N2CCCC2)nc2c1CN(C(C)C)CC2,Percent Effect,"30 µM, 30.03 µM",-2.181%
O=C(OCc1cccs1)c1cccc(C(=O)N2CCCC2)n1,Percent Effect,"30.3 µM, […]",3.746%
Cn1cc(-c2ncc3c(c2C(=O)O)CCN(Cc2ccco2)C3)cn1.O=C(O)C(F)(F)F,Percent Effect,"30.3 µM, […]",10.3%
Cc1ccc(C(=O)NCc2ccnc(N(C)C)c2)c(C)c1,Percent Effect,"30.3 µM, […]",24.48%
O=C(c1ccccn1)N1CCCC(c2ncncc2-c2ccncc2)C1 (stereo not drawn),Percent Effect,"30.3 µM, […]",-13.38%
O=C(O)C(F)(F)F.O=C1NCC[C@]12CN(CC1CCOCC1)C[C@H]2c1ccccc1,Percent Effect,"30.3 µM, […]",7.927%
Nc1ncccc1C(=O)NCc1cccc(Br)c1,Percent Effect,"30.3 µM, […]",45.5%
Cc1cccc(CNC(=O)c2cccnc2N)c1,Percent Effect,"30.3 µM, […]",26.02%
COc1cccc(CNC(=O)c2cccnc2N)c1,Percent Effect,"30.3 µM, […]",50.32%
COc1ccc(C(=O)NS(=O)(=O)c2cc(Cl)sc2Cl)cc1OC(F)F,Percent Effect,"30.3 µM, […]",16.5%
CCn1cc(NC(=O)NCC(c2ccsc2)N(C)C)cn1 (stereo not drawn),Percent Effect,30 µM,19.68%
COc1ccc(CC(=O)N2CCCC(n3cccn3)C2)cc1F (stereo not drawn),Percent Effect,30 µM,5.405%
CNC(=O)c1sccc1S(=O)(=O)Nc1ccc(C)cc1,Percent Effect,"30.3 µM, […]",8.63%
CN1CCOC(CN(C(=O)Cc2ccccc2F)c2nccs2)C1 (stereo not drawn),Percent Effect,"30 µM, 30.03 µM",-6.347%
c1ccc(Cc2nc(CN3CCCC3Cn3cncn3)cs2)cc1 (stereo not drawn),Percent Effect,30 µM,-0.1933%
Cc1ccc2nc(C3CCCN3Cc3csc(C)n3)[nH]c2c1 (stereo not drawn),Percent Effect,"30.3 µM, […]",32.46%
Cc1ccc2nc(C3CCCN3Cc3scnc3C)[nH]c2c1 (stereo not drawn),Percent Effect,"30.3 µM, […]",25.37%
Cc1ccc2nc(C3CCCN3Cc3cccc(CCN)c3)[nH]c2c1 (stereo not drawn),Percent Effect,"30.3 µM, […]",54.52%
O=C1NCCN(Cc2ccoc2)C1CC(=O)N1CCc2sccc2C1 (stereo not drawn),Percent Effect,"30.3 µM, […]",23.18%
CN(CC(=O)NC1(C)CCS(=O)(=O)C1)Cc1ccc(Br)cc1 (stereo not drawn),Percent Effect,30 µM,-0.9039%
CN(C)C(=O)CN1CCC2(COCc3cnc(-c4ccccc4)nc32)C1 (stereo not drawn),Percent Effect,"30.3 µM, […]",31.1%
O=C(O)C(F)(F)F.c1cnc(N2CCC3(COCc4cnc(-c5cccnc5)nc43)C2)nc1 (stereo not drawn),Percent Effect,"30 µM, 30.03 µM",17.52%
CN(C)C(=O)CN1CCC2(COCc3cnc(-c4cccnc4)nc32)C1.O=C(O)C(F)(F)F.O=C(O)C(F)(F)F (stereo not drawn),Percent Effect,"30.3 µM, […]",71.1%
CN(C)C1CCN(C(=O)c2cccc(S(=O)(=O)NCC3(C)COC3)c2)C1 (stereo not drawn),Percent Effect,"30.3 µM, […]",28.53%
CC(C)n1c(C2CCCN(Cc3ccnn3C)C2)nc2ccccc21 (stereo not drawn),Percent Effect,"30 µM, 30.03 µM",7.956%
Cn1nccc1CN1CCCC(COc2ccccc2F)C1 (stereo not drawn),Percent Effect,"30.3 µM, […]",53.5%
CCn1cc(CN2CCCC(COc3ccccc3F)C2)cn1 (stereo not drawn),Percent Effect,"30.3 µM, […]",32.99%
COc1ccc(CN2Cc3[nH]nc(C(=O)N(C)C)c3C2)cc1,Percent Effect,"30.3 µM, […]",5.856%
